The list is not random: actives were taken first. Their share in the collection is about 7.4%.
SMN2 splice enh = enhancers of SMN2 splice variant expression; HEK293 SMN2-luciferase splicing reporter, luminescence, 30-36 h; Potency, µM (doses to about 46.1 µM), without a hit: at the top dose activity change, positive = activation, actives largely listed as activators; 210,000 tested, 2.8% active; note: % of control where 0% means no effect; nearly all actives have a fitted effect of over 55% in size
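HEK293 cells carry an SMN2 […]–luciferase reporter in which exon 7 inclusion puts luciferase in frame. Cells were plated 10-12 h before compound addition, then incubated 30-36 h at 37C. ONE-Glo luminescence was read; sodium butyrate at 4.5 mM final served as control.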
Rab9 promoter act = Rab9 promoter activation. Huh7 Rab9 promoter-luciferase reporter, luminescence, 24 h. 320,000 tested, 2.8% active. AID 485297. Potency, µM (top dose mostly 9.22 µM), inactives show at the highest dose activation, negative = inhibition, hits mostly activators; note: % of control where 0% means no effect; nearly all actives have a fitted effect of over 60% in size
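Cell-based reporter: Huh7 stable for Rab9 promoter-driven luciferase, plated in reduced-serum medium with 10% FBS at 1500 cells/well, compound-treated 24 h at 37 °C, luminescence read after 10 min reagent.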
FLuc modulator = counter-screen for miR-21 project: firefly luciferase inhibitors or activators; purified FLuc, Km substrates, luminescence inhibition; Potency, µM (top dose mostly 57.5 µM), for the others: at the highest dose activity change, negative = inhibition, usual class: inhibitors; 360,000 tested, 6.9% active;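 note: plate controls were vehicle for no effect and reference inhibitor for full effect; nearly all actives have a fitted effect of over 55% in size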
Target sequence (P08659 whole entry, looked up): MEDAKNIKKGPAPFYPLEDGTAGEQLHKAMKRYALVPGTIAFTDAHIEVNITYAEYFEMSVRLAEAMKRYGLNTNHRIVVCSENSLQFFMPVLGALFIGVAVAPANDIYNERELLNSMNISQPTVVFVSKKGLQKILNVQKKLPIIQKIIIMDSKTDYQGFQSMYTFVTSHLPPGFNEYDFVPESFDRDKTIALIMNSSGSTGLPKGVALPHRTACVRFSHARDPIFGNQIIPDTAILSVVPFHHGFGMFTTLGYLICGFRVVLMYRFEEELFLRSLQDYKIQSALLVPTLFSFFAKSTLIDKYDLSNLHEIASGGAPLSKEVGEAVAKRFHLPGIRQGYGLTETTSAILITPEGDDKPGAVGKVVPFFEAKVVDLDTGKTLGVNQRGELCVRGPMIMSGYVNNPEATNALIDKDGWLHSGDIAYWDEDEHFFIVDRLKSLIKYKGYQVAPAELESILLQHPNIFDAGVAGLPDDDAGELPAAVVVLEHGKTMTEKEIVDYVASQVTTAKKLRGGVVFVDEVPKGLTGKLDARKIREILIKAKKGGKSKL
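Biochemical qHTS of compounds, final roughly 60 µM downward over six points, against 10 nM purified firefly luciferase using Km concentrations of substrates (10 uM D-luciferin, 10 uM ATP) in Tris acetate pH 7.5 buffer; luminescence output.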
ELG1 genotox = induces genotoxicity in HEK293T cells with luciferase-tagged ELG1. HEK293T ELG1-luciferase reporter, luminescence, 16 h. Potency, µM (series often up to 46 µM), for inactives: at the highest dose activity change, positive = activation, actives largely listed as activators. 330,000 tested, 1.3% active. AID 504466; note: % of control where 0% means no effect; nearly all actives have a fitted effect of over 60% in size
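Genotoxicity was scored as increased ELG1-luciferase reporter signal, measured by ONE-Glo luminescence (30 min, room temperature). Compound or vehicle exposure of the HEK293T reporter cells lasted 16 hr at 37°C.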
NPC1 prom act = activators of NPC1 promoter; 320,000 tested, 2.4% active; Huh7 NPC1 promoter luciferase reporter, 24 h; Potency, µM (series often up to 9.22 µM), for inactives: at the top dose activation, usual class: activators; note: % of control where 0% means no effect; nearly all actives have a fitted effect of over 60% in size
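NPC1 promoter–luciferase Huh7 cells; 24 h compound; luminescence.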
Starred values were filed as active, the others as inactive. Calls come from the whole dose curve; as a rule, active = well fitted curve in the direction sought with a large enough effect; inconclusive = small, poorly fitted or top-dose-only effect, or another doubt; inactive = no such curve, though single readings can be large; an effect the other way counts as inactive or inconclusive. Potency is the fitted concentration of half-maximal effect.

How did CCc1ccc(C(=O)/C=C/c2cnn(C)c2C)s1 do in these assays?
SMN2 splice enh: 13µM*; Rab9 promoter act: 3.5µM*; FLuc modulator: 0.6µM*; ELG1 genotox: 13µM*; NPC1 prom act: 4µM*

How did COc1ccc(C)c2sc(NC(=O)c3cccc(N4C(=O)CCC4=O)c3)nc12 do in these assays?
Rab9 promoter act: 5%; FLuc modulator: 6%; ELG1 genotox: 11%; NPC1 prom act: 2%

What do the screens show for `Cc1cccc2nc(COc3ccc(-c4ccccc4)cc3)cn12`?
Rab9 promoter act: inconclusive; FLuc modulator: 11µM*; ELG1 genotox: 10%; NPC1 prom act: 26%

What do the screens show for `CN(CC(=O)Nc1ccc(Br)cc1)S(=O)(=O)c1cccc2nsnc12`?
SMN2 splice enh: -25%; FLuc modulator: -4%

Results for CCCN1CCN(CCNC(=O)Nc2ccc(OC)c(OC)c2)CC1 ?
SMN2 splice enh: -4%; FLuc modulator: 3%

How did CC(=O)c1ccc(NC(=O)c2sc(-n3nc(C)c(Cc4ccc5c(c4)OCO5)c3C)nc2C)cc1 do in these assays?
FLuc modulator: -2%

How did O=C(Nc1cc(F)ccc1F)c1cc2nc(-c3ccco3)cc(C(F)(F)Cl)n2n1 do in these assays?
FLuc modulator: -1%

How did CC1(C)CC(=O)c2cc(C(=O)Nc3ccc(Br)cc3)c(=O)n(-c3ccc(Cl)cc3)c2C1 do in these assays?
SMN2 splice enh: -1%; FLuc modulator: 0%

What do the screens show for `Cn1c(=O)c(=O)n(C)c2cc(N3CCCC3)c(NC(=O)c3ccccc3Cl)cc21`?
SMN2 splice enh: 6%; FLuc modulator: -2%

What do the screens show for `NC(=O)Cn1c(=O)n(CCC(=O)NCCSCc2ccccc2)c(=O)c2ccccc21`?
SMN2 splice enh: -6%; Rab9 promoter act: 23%; FLuc modulator: 0%; ELG1 genotox: -2%; NPC1 prom act: -5%

What do the screens show for `COCCCn1c(SCC(=O)NC2CCCCC2)nc2ccccc2c1=O`?
Rab9 promoter act: 6%; FLuc modulator: -1%; ELG1 genotox: 0%; NPC1 prom act: -12%

How did Cc1cccc(NC(=O)NCc2ccc3c(c2)cc(C)n3C)c1 do in these assays?
SMN2 splice enh: 2%; Rab9 promoter act: -4%; FLuc modulator: -3%; ELG1 genotox: inconclusive; NPC1 prom act: 4%

What do the screens show for `Cc1ccccc1-c1noc(-c2ccccc2F)n1`?
SMN2 splice enh: inconclusive; Rab9 promoter act: 2.2µM*; FLuc modulator: 1.9µM*; ELG1 genotox: 6.5µM*; NPC1 prom act: 2.5µM*

Results for CC1=CC(=C2C(=O)c3ccccc3C2=O)C=C(C)O1 ?
SMN2 splice enh: 9%; Rab9 promoter act: inconclusive; FLuc modulator: inconclusive; ELG1 genotox: 20%; NPC1 prom act: inconclusive

How did COC(=O)c1ccc2c(c1)sc(=NC(=O)c1ccc(S(=O)(=O)N3CCCCC3)cc1)n2C do in these assays?
FLuc modulator: -1%

What do the screens show for `CCCCOc1ccc2c(c1)C(=O)c1cc(O)ccc1-2`?
Rab9 promoter act: 3.2µM*; FLuc modulator: 27µM*; ELG1 genotox: inconclusive; NPC1 prom act: inconclusive

What do the screens show for `O=[N+]([O-])c1ccc(Cl)c(NC2=NCCCCC2)c1`?
Rab9 promoter act: -2%; FLuc modulator: 0%; ELG1 genotox: 0%; NPC1 prom act: -3%

What do the screens show for `Cc1ccc(N(CC(=O)N(C)Cc2ccccc2)S(C)(=O)=O)cc1C`?
Rab9 promoter act: -3%; FLuc modulator: 2%; ELG1 genotox: 0%; NPC1 prom act: -1%

Results for COc1cccc(C(=O)N2CCC(C(=O)NCc3ccc(C)cc3)CC2)c1 ?
Rab9 promoter act: 9%; FLuc modulator: -2%; ELG1 genotox: -7%; NPC1 prom act: -3%

How did CC(C)(C)c1nc2scc(-c3cccs3)c2c(=O)o1 do in these assays?
Rab9 promoter act: 15%; FLuc modulator: 13µM*; ELG1 genotox: 0%; NPC1 prom act: 0%

How did O=C(CN1C(=O)C2C3C=CC(C3)C2C1=O)Nc1ccc2c(c1)OCCO2 (stereo unspecified) do in these assays?
SMN2 splice enh: 21%; Rab9 promoter act: 3.5µM*; FLuc modulator: 17µM*; ELG1 genotox: inconclusive; NPC1 prom act: inconclusive

What do the screens show for `c1csc(-c2csc(-c3cccs3)n2)c1`?
SMN2 splice enh: 3%; Rab9 promoter act: inconclusive; FLuc modulator: 12µM*; ELG1 genotox: 21µM*; NPC1 prom act: 20%

How did COc1ccc(C(=O)NCC(c2cccnc2)N2CCc3ccccc32)cc1OC (stereo unspecified) do in these assays?
FLuc modulator: -2%

What do the screens show for `COc1cccc(C(=O)Nc2nnc(-c3ccccc3)s2)c1`?
Rab9 promoter act: 1.6µM*; FLuc modulator: 4.8µM*; ELG1 genotox: inconclusive; NPC1 prom act: 1.4µM*

What do the screens show for `COc1ccc(NC(=O)CSc2nc(N)c(C(=O)Nc3ccc(N(C)C)cc3)s2)cc1`?
SMN2 splice enh: -17%; Rab9 promoter act: 3.2µM*; FLuc modulator: 1.3µM*; ELG1 genotox: inconclusive; NPC1 prom act: inconclusive

What do the screens show for `CCc1nn(CC(=O)N2CC(C)CC(C)C2)c(=O)c2cccn12` (stereo unspecified)?
Rab9 promoter act: -1%; FLuc modulator: 5%; ELG1 genotox: 0%; NPC1 prom act: -1%

Results for CC1(C)CC(=O)c2sc(NC(=O)C(C)(C)C)nc2C1 ?
Rab9 promoter act: 2.8µM*; FLuc modulator: inconclusive; ELG1 genotox: inconclusive; NPC1 prom act: inconclusive

How did COC(=O)[C@@]12CCCN1[C@H](c1ccc(-c3ccc(Cl)c(Cl)c3)cc1)[C@H]1C(=O)N(C)C(=O)[C@H]12 do in these assays?
Rab9 promoter act: -2%; FLuc modulator: 7%; ELG1 genotox: -3%; NPC1 prom act: 0%

What do the screens show for `COC(=O)c1c(NC(=O)c2cccs2)sc2c1CCC(C)C2` (stereo unspecified)?
SMN2 splice enh: 15%; Rab9 promoter act: inconclusive; FLuc modulator: 11µM*; ELG1 genotox: 15%; NPC1 prom act: inconclusive

What do the screens show for `O=C(CN1CCN(S(=O)(=O)c2ccccc2)CC1)Nc1ccccc1C(=O)c1ccccc1`?
SMN2 splice enh: -7%; Rab9 promoter act: -1%; FLuc modulator: -1%; ELG1 genotox: -11%; NPC1 prom act: -4%

Results for Cc1c(C(=O)N2CCc3ccccc3C2)oc2ccccc12 ?
Rab9 promoter act: 22%; FLuc modulator: 24µM*; ELG1 genotox: 15%; NPC1 prom act: inconclusive

What do the screens show for `COc1ccc(NC(=O)NCc2ccc(Cl)cc2)cc1`?
Rab9 promoter act: 2%; FLuc modulator: -1%; ELG1 genotox: 15%; NPC1 prom act: -6%

How did O=C(COC(=O)c1cc(=O)[nH]c2ccccc12)c1ccc(Br)cc1 do in these assays?
Rab9 promoter act: -6%; FLuc modulator: inconclusive; ELG1 genotox: 11%; NPC1 prom act: 14%

What do the screens show for `N/C(=N\OC(=O)/C=C/c1ccccc1Cl)c1cccnc1`?
Rab9 promoter act: inconclusive; FLuc modulator: 7.6µM*; ELG1 genotox: 21µM*; NPC1 prom act: inconclusive

Results for Cc1cc(C)c(C(=O)COC(=O)c2cccnc2Cl)c(C)c1 ?
SMN2 splice enh: 0%; Rab9 promoter act: 0%; FLuc modulator: 17µM*; ELG1 genotox: -1%; NPC1 prom act: -2%

Assay outcomes as filed in PubChem BioAssay.
